Source: PubChem BioAssay (EPA / NIEHS)
Activity calls are given as the source filed them. How the source made its calls: active means hit-call score of the fitted dose curve at least 0.9, where 1 is the maximum; inactive means score below 0.9.

Columns and labels:
[1] = APR_HepG2_CellCycleArrest_24hr: Apredica 24-hour HepG2 Assay for Cell Cycle Arrest (AID 2282905); settings: imaging, actives raise or lower the signal;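 further: cell cycle arrest scored as ratio of 2N to 4N nuclear DNA content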
How it was run: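 Step one: dose HepG2 with test compounds, 0.39–200 uM, 0.5% DMSO, 24 hr. Step two: fix, permeabilize, stain nuclei with Hoechst 33342. Step three: image six fields per well at 20x, quantify DNA content, fit bidirectionally relative to DMSO.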

[2] = APR_HepG2_NuclearSize_24hr: Apredica 24-hour HepG2 Assay for Nuclear Size (AID 2282907); settings: high-content imaging, actives raise or lower the signal
How it was run: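 After fixation and permeabilization, 24-hr-treated HepG2 cells were stained with Hoechst 33342 and imaged on an ArrayScan (20x). Doses spanned 0.39–200 uM in duplicate. Nuclear diameter changes in either direction were fitted relative to 0.5% DMSO controls.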

[3] = APR_HepG2_CellLoss_24hr: Apredica 24-hour HepG2 Assay for Cell Loss (AID 2282908); settings: high-content imaging;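 on AC50: fit in both directions so a hit may be cell loss or gain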
How it was run: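 Duplicate wells received compound at ten concentrations (0.39–200 uM; final DMSO 0.5% v/v). After fixation with formaldehyde, nuclei stained with Hoechst 33342 were imaged at 20x. Loss or gain of cell count was fitted relative to DMSO controls.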

[4] = APR_HepG2_MicrotubuleCSK_24hr: Apredica 24-hour HepG2 Assay for Microtubule CSK Stabilty (AID 2282909); settings: HepG2 microtubule cytoskeleton imaging, actives raise or lower the signal
How it was run: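 Microtubule stability is scored from tubulin immunofluorescence in fixed HepG2 cells imaged at 20x. Cells receive ten compound concentrations up to 200 uM for 24 h; taxol and DMSO serve as positive and negative controls.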

[5] = APR_HepG2_MitoticArrest_24hr: Apredica 24-hour HepG2 Assay for Mitotic Arrest (AID 2282910); settings: high-content imaging, actives raise or lower the signal
How it was run: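 High-content imaging of fixed HepG2 cells labeled with Hoechst 33342 and anti-phospho-histone H3, after 24 h treatment. Ten concentrations 0.39 to 200 uM in duplicate, final DMSO 0.5%; changes fitted both directions relative to DMSO.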

[6] = APR_HepG2_MitoMembPot_24hr: Apredica 24-hour HepG2 Assay for Mitochondrial Membrane Potential (AID 2282911); settings: imaging, actives raise or lower the signal
How it was run: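 Mitochondrial dye uptake (MitoTracker Red CMXRos, 250 nM, 30 min pre-fixation) in HepG2 after 24 hr compound exposure, 0.39–200 uM; ArrayScan images at 20x, activity fitted in both directions relative to DMSO.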

[7] = APR_HepG2_MitoMass_24hr: Apredica 24-hour HepG2 Assay for Mitochondrial Mass (AID 2282912); settings: high-content imaging, actives raise or lower the signal
How it was run: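 Readout: fluorescence of MitoTracker Red CMXRos (250 nM, added 30 min pre-fixation) in fixed HepG2 cells imaged by HCS. Exposure lasted 24 hr at 0.39–200 uM; increases and decreases were both fitted relative to DMSO.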

[8] = APR_HepG2_p53Act_24hr: Apredica 24-hour HepG2 Assay for p53 Activation (AID 2282913); settings: high-content imaging, actives raise or lower the signal;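 further: p53 protein immunofluorescence averaged per cell in HepG2 with Hoechst nuclei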
How it was run: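 Following 24 hr dosing of HepG2 at 0.39–200 uM, the cells undergo formaldehyde fixation, Triton permeabilization and multiplexed antibody labeling that includes p53 (Cy5). Signal from the imaging is referenced to DMSO solvent controls.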

[9] = APR_HepG2_CellCycleArrest_72hr: Apredica 72-hour HepG2 Assay for Cell Cycle Arrest (AID 2282914); settings: high-content imaging, actives raise or lower the signal
How it was run: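 Using multiplexed high-content imaging, HepG2 nuclei stained with Hoechst 33342 (2 ug/mL) were analysed for DNA content after fixation and permeabilization. Treatment lasted 72 hr across 0.39–200 uM in duplicate with final DMSO 0.5% v/v; DMSO served as negative control.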

[10] = APR_HepG2_CellLoss_72hr: Apredica 72-hour HepG2 Assay for Cell Loss (AID 2282915); settings: high-content imaging
How it was run: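 Cell number comes from Hoechst 33342-labelled nuclei, imaged at 20x after 3.7% formaldehyde fixation. Dosing was 0.39–200 uM, ten concentrations in duplicate, 0.5% DMSO final, for 72 h. Bidirectional fit relative to DMSO baseline.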

Measured: AC50

CCN(CC)N=O
inactive: all assays above

Cc1ccc([N+](=O)[O-])cc1
inactive: all assays above

CC(C)(OOC(C)(C)c1ccccc1)c1ccccc1
active: [1] 36.4 µM | [3] 69.6 µM | [4] 77.2 µM | [5] 29.9 µM | [7] 19.6 µM | [10] 44.4 µM
inactive: [2] | [6] | [8] | [9]

CS(=O)(=O)NC(=O)c1cc(Oc2ccc(C(F)(F)F)cc2Cl)ccc1[N+](=O)[O-]
inactive: all assays above

OCCCl
inactive: all assays above

CCCCCCCCCCCCCN1CC(C)OC(C)C1 (stereo not given)
inactive: [1] | [6]
active: [2] 105 µM | [3] 91.8 µM | [4] 166 µM | [5] 97.6 µM | [7] 189 µM | [8] 66.8 µM | [9] 70.4 µM | [10] 78.9 µM

Clc1ccc(Cl)c(Cl)c1
inactive: all assays above

CCCCC(CC)COC(=O)c1ccc(C(=O)OCC(CC)CCCC)c(C(=O)OCC(CC)CCCC)c1 (stereo not given)
inactive: all assays above

CN(C)c1ccc(C(=O)c2ccc(N(C)C)cc2)cc1
inactive: [2] | [6] | [7]
active: [1] 4.79 µM | [3] 1.64 µM | [4] 0.403 µM | [5] 0.538 µM | [8] 0.317 µM | [9] 0.639 µM | [10] 1.75 µM

ClC1=C(Cl)[C@]2(Cl)[C@H]3[C@H]([C@@H]4C=C[C@H]3C4)[C@@]1(Cl)C2(Cl)Cl
inactive: [1] | [4] | [6]
active: [2] 53.8 µM | [3] 46.5 µM | [5] 25.4 µM | [7] 48.1 µM | [8] 49.7 µM | [9] 16.2 µM | [10] 36.7 µM

C1=Cc2cccc3cccc1c23
inactive: all assays above

Oc1ccccc1Cl
inactive: all assays above

c1ccc2c(c1)-c1cccc3cccc-2c13
active: [3] 85.7 µM | [5] 107 µM | [9] 111 µM | [10] 106 µM
inactive: all other assays above

CCN(CC)CCO
inactive: all assays above

CC(C)(C)C(O)(CCc1ccc(Cl)cc1)Cn1cncn1 (stereo not given)
active: [3] 104 µM | [4] 115 µM | [5] 107 µM | [7] 124 µM | [8] 110 µM | [9] 102 µM | [10] 116 µM
inactive: [1] | [2] | [6]

CCC(C)c1ccc(O)cc1 (stereo not given)
inactive: all assays above

CNC(=O)Oc1cccc2c1OC(C)(C)C2
inactive: all assays above

O=P(OCCCl)(OCCCl)OCCCl
inactive: all assays above

Nc1ccc(Cl)cc1N
active: [1] 0.162 µM | [8] 0.944 µM | [9] 1.46 µM | [10] 1.1 µM
inactive: all other assays above

C=CCc1ccc2c(c1)OCO2
active: [6] 0.0311 µM
inactive: all other assays above

Nc1ccc(Cc2ccc(N)cc2)cc1
inactive: all assays above

COc1cc(C=O)cc2c1[C@H](COC(N)=O)[C@]1(OC(C)=O)ON2C[C@H]2[C@@H]1N2C(C)=O
active: [6] 0.474 µM
inactive: all other assays above

CCCCCOC(=O)c1ccccc1C(=O)OCCCCC
active: [9] 95.9 µM | [10] 106 µM
inactive: all other assays above

O=C1CCCO1
inactive: all assays above

OCCCBr
inactive: all assays above

CCCCCCCCn1sccc1=O
inactive: [7] | [9]
active: [1] 6.2 µM | [2] 10.7 µM | [3] 16.1 µM | [4] 79.4 µM | [5] 7.54 µM | [6] 53.4 µM | [8] 3.62 µM | [10] 5.76 µM

Nc1cc(Cl)cc(C(=O)O)c1Cl
inactive: all assays above

O=[N+]([O-])c1ccc(Oc2ccc(Cl)cc2Cl)cc1
active: [3] 80.8 µM | [10] 89.7 µM
inactive: all other assays above

CCOc1cccc(C2(N3CCN(c4ccccc4)CC3)CCC(C)CC2)c1 (stereo not given)
inactive: all assays above

Cc1ccc(N)c(N)c1
inactive: all assays above

O=C(O)C1C2CCC(O2)C1C(=O)O (stereo not given)
active: [5] 26.6 µM | [7] 41.4 µM | [8] 24.4 µM | [10] 21.5 µM
inactive: all other assays above

CCC[CH2][Sn]([Cl])([CH2]CCC)[CH2]CCC
active: [1] 100 µM | [3] 1.12 µM | [4] 0.908 µM | [5] 0.336 µM | [7] 100 µM | [8] 0.388 µM | [9] 0.0548 µM | [10] 0.574 µM
inactive: [2] | [6]

Nc1ccc(Oc2ccc(N)cc2)cc1
inactive: all assays above

c1ccc2c(c1)oc1ccccc12
inactive: all assays above

C[N+](C)(C)CC1CO1 (stereo not given)
active: [1] 81.2 µM
inactive: all other assays above

CN(C)c1ccccc1
inactive: all assays above

ClC1=C(Cl)C2(Cl)C3C(Cl)C=CC3C1(Cl)C2(Cl)Cl (stereo not given)
active: [1] 40.9 µM | [2] 101 µM | [3] 99.2 µM | [4] 68.7 µM | [5] 76.8 µM | [7] 55 µM | [8] 67.9 µM | [9] 26.7 µM | [10] 56 µM
inactive: [6]

CC(C)(C)OOC(C)(C)CCC(C)(C)OOC(C)(C)C
active: [7] 56.5 µM | [9] 55.1 µM | [10] 56.1 µM
inactive: all other assays above

Clc1ccc(C(c2ccc(Cl)cc2)C(Cl)Cl)cc1
active: [1] 100 µM | [3] 93.7 µM | [4] 156 µM | [5] 89.6 µM | [6] 63.9 µM | [7] 89.1 µM | [8] 107 µM | [9] 90.9 µM | [10] 93.8 µM
inactive: [2]

Nc1ccc([N+](=O)[O-])cc1
inactive: all assays above

ClCCOCCCl
inactive: all assays above
